Screening data (PubChem)
Luc counter: Kinase-Glo luciferase inhibition (counter-screen) | Q27757 | actives 0.28% (n = 200,000) | Kinase-Glo luciferase, ATP luminescence, 8 min | Potency, µM (series often up to 38.3 µM), inactives show at the highest dose activity change, negative = inhibition, most hits filed as inhibitors | AID 1379; further: nearly all actives have a fitted effect of over 60% in size
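Inhibition of Kinase-Glo luciferase light generation was assessed at 10 uM ATP in pH 7.2 imidazole buffer, with luminescence measured after eight minutes at ambient temperature.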
RORg inh: blocks mouse ROR gamma transcriptional activity; P51450; Drosophila S2 Gal4-RORgamma UAS-luciferase reporter, 20 h; Potency, µM (doses to about 53.6 µM), for inactives: at the top dose activity change, negative = inhibition, usual class: inhibitors; actives 5.4% (n = 310,000); further: nearly all actives have a fitted effect of over 60% in size
Target sequence (P51450 whole entry, looked up, the tested form may be a part): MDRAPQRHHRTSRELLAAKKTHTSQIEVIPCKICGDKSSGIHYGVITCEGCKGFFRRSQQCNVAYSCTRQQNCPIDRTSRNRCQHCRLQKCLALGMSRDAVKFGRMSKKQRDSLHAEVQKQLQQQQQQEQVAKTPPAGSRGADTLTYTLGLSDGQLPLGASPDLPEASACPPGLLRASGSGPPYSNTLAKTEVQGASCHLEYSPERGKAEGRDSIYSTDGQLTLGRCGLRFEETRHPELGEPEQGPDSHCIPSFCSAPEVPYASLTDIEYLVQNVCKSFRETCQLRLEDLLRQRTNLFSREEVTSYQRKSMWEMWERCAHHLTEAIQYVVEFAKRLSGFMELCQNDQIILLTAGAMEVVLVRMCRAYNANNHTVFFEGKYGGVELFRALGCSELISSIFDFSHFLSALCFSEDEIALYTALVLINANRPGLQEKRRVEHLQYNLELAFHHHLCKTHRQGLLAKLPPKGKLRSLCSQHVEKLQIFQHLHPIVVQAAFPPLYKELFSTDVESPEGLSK
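Using a luciferase readout, inhibitors were identified by reduced reporter activity in Drosophila cells coexpressing a copper-inducible Gal4–ROR gamma fusion and UAS-driven Photinus luciferase, incubated 20 hr after 700 uM copper sulfate.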
Gal4-VP16 FLuc: Gal4-VP16 reporter inhibition counter-screen. Drosophila S2 Gal4-VP16 UAS-luciferase, luminescence, 20 h. Potency, µM (top dose mostly 53.6 µM), for inactives: at the highest dose activity, negative = inhibition, usual class: inhibitors. actives 3.5% (n = 310,000);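 further: Gal4-VP16 expression switched on by copper sulfate through the metallothionein promoter; nearly all actives have a fitted effect of over 50% in size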
* hit, by the source's call; ? = inconclusive; · = not tested or not shown; [ ] = dose if it differs, or a comment. An excerpt weighted towards active compounds, which were near 6.4% of everything screened. The call rests on the fitted dose curve; in most records, active means well fitted curve in the direction sought with a large enough effect; inconclusive means small, poorly fitted or top-dose-only effect, or another doubt; inactive means no such curve, though single readings can be large; an effect the other way counts as inactive or inconclusive. On the % scale 0 is the no-effect control and ±100 the full control effect; potency means the concentration at half of the fitted maximal effect.

SMILES	Luc counter	RORg inh	Gal4-VP16 FLuc
CCOC(=O)C(=CNc1cc(OC)ccc1-n1cccc1)C(=O)OCC	·	7%	27%
Nc1c(N=Nc2ccc(-c3ccc(N=Nc4cc(S(=O)(=O)O)c5ccccc5c4N)cc3)cc2)cc(S(=O)(=O)O)c2ccccc12	?	-31%	?
Oc1ccc(Br)cc1-c1cc(-c2ccccc2Cl)[nH]n1	·	2.8µM*	-28%
CC(OC(=O)CCCCCN=C1NS(=O)(=O)c2ccccc21)C(=O)Nc1cc(Cl)cc(Cl)c1 (stereo not drawn)	-1%	?	?
CC(C)CN(CC(C)C)C(=S)NC1CCCCC1	1%	2.8µM*	7.1µM*
COc1ccc(C(=O)N(C)Cc2ccccc2)cc1Br	-1%	?	-19%
CC(C)(C)c1cc(C(=O)NC2CC2)n(Cc2ccc(F)cc2)n1	·	9%	-9%
COC(=O)c1sccc1NC(=S)Nc1cc(C)cc(C)c1	2%	5µM*	4.5µM*
Fc1cccc(CN2CCN(Cc3nc(CCc4ccccc4)no3)CC2)c1	-4%	4%	8%
COc1ccc(/C(C)=N/NC(=O)c2cc(C)[nH]n2)c(OC)c1	·	-4%	-5%
COc1ccc(C)c2sc(NC(=O)CCS(=O)(=O)c3ccccc3)nc12	·	-10%	?
COC(=O)c1ccc(NC(=S)NCCc2ccc(OC)cc2)cc1	-1%	7.9µM*	?
CN(Cc1ccccc1)C(=O)[C@H](Cc1ccc2ccccc2c1)NC(=O)[C@@H]1CCCN1C(=O)Nc1ccccc1[N+](=O)[O-]	1%[39.9 µM]	25%	3%
COc1cc(OC)c2c(=O)c(-c3ccccc3)coc2c1	-6%	18%	-8%
CN(C)c1nc(-c2ccc3c(c2)OCO3)nc2ccccc12	·	-5%	-2%
CCn1c2ccccc2c2cc(NC(=O)COC(=O)c3cc(S(N)(=O)=O)c(Cl)cc3Cl)ccc21	-3%	33%	-19%
CCCNc1c(NS(=O)(=O)c2c(F)c(F)c(F)c(F)c2F)c(=O)oc2ccccc12	·	-27%	-4%
Cc1csc(SCC(=O)c2cc(C)n(Cc3cccs3)c2C)n1	-2%	6.3µM*	8.9µM*
COc1ccc(CNC(=O)CN(C(=O)CCC(=O)Nc2ccccn2)c2ccc(C)cc2)cc1	·	7%	9%
COc1cc(C(=O)Nc2ccccn2)cc(OC)c1OC	0%	-9%	7%
Cc1cc(C)nc(Nc2cccc(C(F)(F)F)c2)n1	·	10%	5%
CSCCC(NC(N)=O)C(=O)Nc1ccc(F)c(Cl)c1 (stereo not drawn)	·	0%	-8%
Cc1c(Cl)cccc1NC(=S)NN	-3%	3.5µM*	10µM*
Cc1[nH]nc(N2CCCCCC2)c1[N+](=O)[O-]	-1%	-4%	7%
CC(=O)N1CCN(c2ccc(NC(=O)c3cc4ccccc4o3)cc2)CC1	·	?	21%
SMILES	Luc counter	RORg inh	Gal4-VP16 FLuc
CN(/N=C/c1ccco1)C1=NS(=O)(=O)c2ccccc21	-1%	-3%	-12%
COc1ccc(CC2(CO)CCN(C(C)Cc3ccc(Cl)cc3)CC2)cc1 (stereo not drawn)	·	0%	-13%
CCOC(=O)Cn1ccc(NC(=O)COc2ccc(F)cc2F)n1	·	-6%	1%
O=C(CCC(=O)Nc1ccc(F)cc1)N/N=C/c1ccccc1O	1%	14µM*	-24%
COc1cc2oc3ccccc3c(=O)c2cc1OC	·	-19%	2%
COC(=O)C1Cc2c([nH]c3ccccc23)C2(CCN(Cc3ccccc3)CC2)N1 (stereo not drawn)	·	-5%	-3%
CC(O/N=C/c1ccc(OC(F)F)cc1)C(=O)Nc1cccc(S(=O)(=O)N2CCOCC2)c1 (stereo not drawn)	-2%	?	-2%
CNc1nc(-c2c(C)n(C)c3ccc(OC)cc23)cs1	·	-29%	-4%
COc1cccc(N2CCN(C(=S)Nc3ccccc3)CC2)c1	·	-13%[1.91 µM]	?
CCOC(=O)C1CCN(S(=O)(=O)c2c(Cl)ccc3nonc23)CC1	·	2.2µM*	2.8µM*
COc1ccc(-n2c(=S)[nH]c3cc(C(=O)NC4CCCCC4)ccc3c2=O)c(OC)c1	-2%	40%	-16%
COc1ccc(C2Nc3ccccc3C(=O)N2NS(=O)(=O)c2ccccc2)cc1 (stereo not drawn)	-1%	3%	-13%
CN(C)S(=O)(=O)c1cccc(NC(=S)Nc2cc(Cl)cc(Cl)c2)c1	3%	31%	-2%
CCCCN(CCCC)S(=O)(=O)c1ccc(C(=O)Nc2nnc(CSC)o2)cc1	0%	0.32µM*	0.89µM*
CCc1ccc(-c2nc(CS(=O)CC(=O)NCc3ccccc3)c(C)o2)cc1 (stereo not drawn)	·	?	-3%
Cc1c(N=Nc2ccc(O)cc2)c(=O)n(-c2ccccc2)n1C	-4%	-7%	1%
Cc1ccc(Cc2ccc(C(=O)NNC(N)=S)o2)cc1	-2%	10µM*	-16%
O=C(COc1ccccc1Cl)c1ccc2c(c1)CCCC2	-9%	14µM*	?
CC1CN(S(=O)(=O)c2ccc(C(=O)Nc3nccs3)cc2)CC(C)O1 (stereo not drawn)	·	-11%	0%
CC(C)CC1NC(=O)N(CC(=O)NC2CCCc3ccccc32)C1=O (stereo not drawn)	-1%	2%	1%
Cc1nc2scc(-c3ccc(C(C)C)cc3)c2c(=O)n1N	0%	?	?
CS(=O)(=O)N1CCC[C@@]2(CCN(C(=O)Nc3cccc(C#N)c3)C2)C1	-1%	-5%	11%
CN(C)S(=O)(=O)c1cccc(NC(=O)c2cncc(Br)c2)c1	-2%	?	?
CCOC(=O)N1CCN(C(=O)c2ccc3c(=O)n(Cc4ccc(Cl)cc4)c(=S)[nH]c3c2)CC1	-1%	5.6µM*	?
O=C(NC(=S)Nc1cnc2ccccc2c1)c1ccccc1	-11%	5.6µM*	?
SMILES	Luc counter	RORg inh	Gal4-VP16 FLuc
c1ccc(Nc2nc(-c3ccccn3)cs2)cc1	-3%	3.5µM*	10µM*
C=C(C(=O)c1ccccc1)C(c1ccccc1)C(C)C(=O)c1ccccc1 (stereo not drawn)	2%	2.8µM*	16µM*
CCCCNC(=O)Cn1cnc2sc(C)c(S(=O)(=O)N3CCN(c4ccccc4OC)CC3)c2c1=O	·	27%	-16%
Cc1cc(NCc2ccco2)n2ncnc2n1	1%	-7%	3%
COC(=O)N/N=C/c1sc(N2CCCCC2)nc1-c1cccs1	-2%	10µM*	0.79µM*
O=c1c(O)c(-c2ccc(O)cc2)oc2ccc(O)cc12	2%	?	-3%
COc1ccc(/C=C2\SC(=S)N(CC(=O)NC3CCS(=O)(=O)C3)C2=O)cc1 (stereo not drawn)	·	-20%	-11%
CCOC(=O)c1c(-c2cccc([N+](=O)[O-])c2)csc1NC(=O)CCCOc1ccccc1	·	?	8.9µM*
COc1ccc(N(CC(=O)NCc2ccccc2)S(=O)(=O)c2c(C)n[nH]c2C)cc1	·	4%	5%
O=C(Nc1ccccc1N1CCOCC1)c1ccccc1[N+](=O)[O-]	9%	21%	-16%
COc1ccc(S(=O)(=O)/N=C2/C=CC(=O)C(C)=C2C)cc1	-3%	-9%	-4%
C=CCNC(=O)/C(C#N)=C/c1c(N2CCN(c3ccc(OC)cc3)CC2)nc2c(C)cccn2c1=O	·	20%	1%
CN(/N=C\c1ccc(O)c(O)c1)c1nc(-c2ccccc2)cc(-c2ccccc2)n1	-1%	2.5µM*	3.2µM*
Cc1cc2c(c(=O)o1)C1O[C@](c3ccsc3)(Cc3ccccc31)O2	·	3%[10 µM]	-3%[10 µM]
Cc1cc(C)nc(NC(=S)Nc2cccc(F)c2)c1	·	1.8µM*	7.1µM*
CCOc1ccc(C(=O)N/N=C/c2cc([N+](=O)[O-])cs2)cc1	1%	5%	-17%
